Screening results as filed in PubChem BioAssay.
NS1 function inh: qHTS Assay for Inhibitors of Influenza NS1 Protein Function; Potency, µM (titrated, usually from 46.1 µM), inactives show at the top dose activity, positive = more growth; 270,000 tested, 0.4% active; AID 2326, 2010; calls by dose curve; note: potency is the fitted concentration of half-maximal effect; actives are rising curves; nearly all actives have a fitted effect of over 50% in size
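In this qHTS, NS1 from influenza A is expressed in budding yeast, where it slows growth. Cells are switched from glucose to 2% galactose medium (pH 6.0, -URA), treated with compound, and growth recovery is read at OD600.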
Pf growth 96h: Primary qHTS for delayed death inhibitors of the malarial parasite plastid, 96 hour incubation; 320,000 tested, 6.9% active; P. falciparum luciferase reporter growth, 96 h; Potency, µM (series often up to 28.7 µM), for the others: at the highest dose activity change, negative = inhibition, hits mostly inhibitors; note: potency is the fitted concentration of half-maximal effect; % is set by controls: 0 for no effect and ±100 for the full control effect
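Delayed-death screen, second-generation endpoint: infected erythrocytes, 2% hematocrit, 0.05% parasitemia final; 96 hours at 37 C, 5% CO2; luciferase detection reagent; luminescence decrease equals reduced growth.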
Sm TGR block: qHTS Assay for the Inhibitors of Schistosoma Mansoni Peroxiredoxins; purified TGR, DTNB reduction, TNB absorbance 405 nm; Potency, µM (titrated, usually from 114 µM), for inactives: at the top dose activity change, negative = inhibition, actives largely listed as inhibitors; 360,000 tested, 3% active; AID 485364, 2010; note: potency is the fitted concentration of half-maximal effect; % is set by controls: 0 for no effect and ±100 for the full control effect; nearly all actives have a fitted effect of over 60% in size
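First, TGR (20 nM dispensed) and NADPH were mixed with compound. Second, a 15 min room-temperature incubation followed. Third, further NADPH and then DTNB were added to start the reaction. Finally, TNB absorbance was monitored kinetically.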
Cycloheximide cs: Cycloheximide Counterscreen for Small Molecule Inhibitors of Shiga Toxin. 300,000 tested, 12% active. max response, %. cell reporter, cycloheximide protein synthesis inhibition counterscreen; in the data active = max response mostly above about 13%, no sharp cut-off; inactive = mostly below about 14%; note: read at 38.3 µM for the half of the compounds with a filed dose; 0% is about no effect
Shiga inhibitor: A qHTS for Small Molecule Inhibitors of Shiga Toxin; Vero cells, Shiga toxin protein synthesis inhibition reporter; inhibition, % at 38.7 µM; 290,000 tested, 9.2% active; in the data active = inhibition mostly above about 28%, no sharp cut-off; inactive = mostly below about 43%; note: 0% is about no effect
Pf growth 48h: Primary qHTS for delayed death inhibitors of the malarial parasite plastid, 48 hour incubation | P. falciparum luciferase growth in erythrocytes, 48 h | Potency, µM (doses to about 28.7 µM), inactives show at the highest dose activity change, negative = inhibition, actives largely listed as inhibitors | 310,000 tested, 5.9% active; note: potency is the fitted concentration of half-maximal effect; % is set by controls: 0 for no effect and ±100 for the full control effect
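Cell-based growth assay: transgenic P. falciparum expressing firefly luciferase, cultured in red cells within RPMI 1640 containing 0.5% w/v Albumax, 24 mM bicarbonate and gentamycin. A drop in luciferase activity indicates inhibition.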
Starred values were filed as active, the others as inactive; u = inconclusive; x = no result given; [ ] = dose if it differs, or a comment. Hits are enriched below; roughly 21% of the tested compounds scored in any of these assays. Unless noted, calls come from the whole dose curve; as a rule, active = well fitted curve in the direction sought with a large enough effect; inconclusive = small, poorly fitted or top-dose-only effect, or another doubt; inactive = no such curve, though single readings can be large; an effect the other way counts as inactive or inconclusive.

SMILES	NS1 function inh	Pf growth 96h	Sm TGR block	Cycloheximide cs	Shiga inhibitor	Pf growth 48h
O=C1NC(Cc2c[nH]c3ccccc23)C(=O)N1CCOc1ccc(F)cc1 (centres undefined)	1.0%	3.6%	-7.0%	0.5	-10.2	6.1%
COC(=O)COc1ccc2c(-c3ccc(OC)cc3)cc(=O)oc2c1	-4.9%	x	-4.9%	-2.0	-11.7	34.1%
CCOCCCNC(=O)N[C@H](C(=O)OC)C(C)CC (some centres undefined)	1.7%	u	16.1%	-0.4	4.4	u
COC(=O)C(C(=O)OC)C(C[N+](=O)[O-])c1ccc(OC)c(OC)c1 (centres undefined)	-23.3%	12.2%	-9.0%	-3.8	-7.8	-2.5%
O=C(CC1SC(=O)N(Cc2ccccc2Cl)C1=O)Nc1nccs1 (centres undefined)	-6.1%	-6.3%	-14.5%	-2.5	-2.8	105.6%
COc1ccc(Cc2nnc(NC(=O)c3c(-c4ccccc4)noc3C)s2)cc1OC	-49.0%	10.4µM*	-3.7%	-2.2	-12.7	u
Cc1ccc(N(C(=O)CCl)C(C(=O)NC2CCCCC2)c2cccnc2)cc1C (centres undefined)	17.9%	u	14.1µM*	2.2	-1.3	u
CCOC(=O)C1(CCOc2ccccc2)CCN(Cc2nccn2CC)CC1	-3.9%	-27.5%	-6.3%	-0.8	-1.2	u
Cc1ccc(NC(=O)c2c(C(F)(F)F)nn(C)c2SCc2cccc(C(F)(F)F)c2)cc1C	7.2%	u	-20.8%	20.3*	51.4*	u
CN(CC(=O)Nc1ccc(N2CCOCC2)cc1)C(=O)c1cc(F)c(F)cc1Cl	x	u	-6.4%	x	x	35.2%
O=C(NCCCN1CCOCC1)c1ccc(S(=O)(=O)N2CCOCC2)cc1	9.8%	21.8%[5.75 µM]	1.5%	25.9*	-9.0	4.1%
COC(=O)c1cccnc1NC(=S)NNC(=O)c1ccccc1	3.3%	u	-1.2%	7.8	31.7	x
CCN1C(=O)/C(=C2\C=Cc3ccccc3N2CC)SC1=S	7.1%	u	3.8%	20.3	31.0	-4.1%
CCC(=O)Nc1cccc(-c2ccc(N3CCC(C)CC3)nn2)c1	3.0%	13.6%	0.6%	44.9*	63.8*	40.2%
Cc1ccc(-n2c(C)c([N+](=O)[O-])c3ccc(O)cc32)cc1	5.6%	u	8.91µM*	-2.6	-22.5	u
O=C(Cc1ccccc1)NC(=S)Nc1ccc2oc(-c3ccccc3F)nc2c1	-7.2%	30.0%	0.6%	29.3	50.0*	94.5%
COc1ccc(CCNC(=O)Nc2ccccc2[N+](=O)[O-])cc1	-1.7%	2.5%	x	36.6*	67.4*	-0.4%
Brc1ccsc1-c1csc(-c2ccncc2)n1	-49.5%	u	-2.7%	43.0*	87.0*	x
COC(=O)C1C/C(=N/NS(=O)(=O)c2ccc(C)cc2)CS1 (centres undefined)	-1.3%	-27.2%	12.6µM*	-0.7	16.8	21.9%
Nc1c(C(=O)Nc2ccccc2Cl)c2ccccn2c1C(=O)c1ccccc1	x	x	7.8%	x	x	x
CCCN1CCc2c(sc(NC(=O)c3ccc(S(=O)(=O)N4CCCC4)cc3)c2C(N)=O)C1	6.3%	u	-17.7%	-2.4	-8.4	9.28µM*
NNC(=O)c1nn(-c2ccc(Cl)cc2)cc1O	10.9%	u	11.7%	-2.7	7.0	9.28µM*
CCn1c(SCC(=O)c2c(N)n(C3CC3)c(=O)[nH]c2=O)nnc1-c1ccccc1OC	x	8.28µM*	-5.5%	x	x	u
COc1ccc(CCNC(=O)c2ccc3c(SCC(=O)O)c4c(nc3c2)CCCC4)cc1OC	x	25.2%	1.3%	10.4	-13.3	u
COc1ccccc1-c1cc(C(F)(F)F)nc(N2CCN(c3ccc(F)cc3)CC2)n1	-8.9%	13.1µM*	0.4%	-1.8	-4.8	-2.4%
SMILES	NS1 function inh	Pf growth 96h	Sm TGR block	Cycloheximide cs	Shiga inhibitor	Pf growth 48h
Fc1ccc(Nc2nc(N3CCOCC3)nc(N3CCOCC3)n2)cc1Cl	9.3%	13.1µM*	7.0%	-6.0	2.4	u
NS(=O)(=O)c1ccc(NC(=O)CSc2nc3ccccc3[nH]2)cc1	x	0.7%	-6.9%	1.6	-6.8	-4.8%
O=C(Nc1cccc(Br)c1)c1ccc2c(c1)SC1=NS(=O)(=O)CCN12	x	11.7µM*	-4.2%	x	x	11.7µM*
Cc1cc(/C=C2\SC(=S)NC2=O)cc(C)c1O	6.5%	7.3%	-25.0%	15.5*	36.8	14.7%
Cc1cc(C)c(S(=O)(=O)Nc2ccccn2)c(C)c1	9.3%	-2.9%	-7.0%	-1.7	6.9	17.7%
Cc1ccccc1C(=O)OCc1cc(=O)n2nc(C3CCCCC3)sc2n1	x	x	-19.1%	x	x	x
O=C(Cc1ccccc1)NCC(=O)N/N=C/c1ccc(C(=O)O)cc1	0.2%	-12.1%	-14.2%	5.2	-1.2	0.7%
CC(=O)Nc1cccc(C(=O)OCc2ccc(C(=O)Oc3ccc(Cl)cc3)cc2)c1	3.6%	-3.3%	0.6%	-1.8	25.7	11.2%
O=C(CNC(=O)c1ccccc1Br)N/N=C/c1ccc(O)cc1	x	u	-2.7%	10.6	-4.4	203.4%
CCOc1ccc2nc(N3CCC(C(=O)N4CCN(c5ccccn5)CC4)CC3)sc2c1	-35.6%	44.9%	4.8%	-0.4	20.4	u
c1ccc2c(c1)Cc1cc(CN3CCOCC3)ccc1-2	4.5%	x	-5.7%	40.9*	76.3*	206.9%
O=C(NCC1COc2ccccc2O1)c1cn(Cc2ccc(F)cc2)nn1 (centres undefined)	-1.6%	10.1%	6.2%	-3.9	18.6	23.7%
Cc1cc(=O)n2c(nc3ccccc32)[nH]1	7.2%	u	-10.1%	-2.5	11.6	u
c1ccc(N2CCN(c3ncccn3)CC2)cc1	-17.1%	52.4%	9.3%	21.9*	25.2	54.1%
CCOC(=O)CCNC(=O)N1CCCC(N(C)CCc2ccccc2)C1 (centres undefined)	5.9%	-11.0%	-1.9%	0.4	-1.5	13.2%
O=C1CCC/C1=C/Nc1cccc(F)c1	0.1%	0.0%	u	16.3*	52.8*	20.3%
CN1CCN(C(=S)c2cn(Cc3ccc(Br)cc3)c3ccccc23)CC1	x	-0.5%	-1.2%	-1.3	-16.3	u
CC(Nc1ccc(F)cc1)=[N+](C)CCNS(=O)(=O)c1ccc(Cl)cc1	8.2%	2.1%	u	-3.9	-3.4	-27.2%
